Measurements taken from PubChem BioAssay (EPA / NIEHS).
Inconclusive results are not listed. The source made the active and inactive calls. The calls were made as follows, unless noted: active = hit-call score of the fitted dose curve at least 0.9, where 1 is the maximum; inconclusive = response in the unintended direction; inactive = score below 0.9.

Key:
[1] = target: Peroxisome proliferator-activated receptor gamma (Homo sapiens) (UniProt P37231); assay: ATG_hPPARg_XSP2: Attagene TRANS-FACTORIAL Multi-Species (XSP2) HepG2 Assay for human Peroxisome Proliferator-activated Receptor gamma (PPARg) (AID 2283829);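 also: actives raise reporter mRNA above DMSO so AC50 reflects PPARg activation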
Chain of Peroxisome proliferator-activated receptor gamma (Homo sapiens) (P37231 whole entry, looked up, the tested form may be a part): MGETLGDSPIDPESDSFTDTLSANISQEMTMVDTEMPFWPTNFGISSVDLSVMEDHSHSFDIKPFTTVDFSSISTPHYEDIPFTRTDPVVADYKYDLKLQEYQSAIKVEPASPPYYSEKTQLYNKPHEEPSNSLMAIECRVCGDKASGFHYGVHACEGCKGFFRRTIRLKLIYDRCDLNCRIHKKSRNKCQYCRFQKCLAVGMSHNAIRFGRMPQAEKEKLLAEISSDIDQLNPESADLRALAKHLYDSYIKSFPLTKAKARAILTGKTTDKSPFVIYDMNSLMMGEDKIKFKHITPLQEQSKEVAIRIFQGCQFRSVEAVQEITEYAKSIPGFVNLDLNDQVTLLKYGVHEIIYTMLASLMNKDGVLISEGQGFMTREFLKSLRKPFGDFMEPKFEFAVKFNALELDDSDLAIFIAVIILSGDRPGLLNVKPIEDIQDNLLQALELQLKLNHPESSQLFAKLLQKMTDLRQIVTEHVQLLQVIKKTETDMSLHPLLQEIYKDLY
Outline: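 Multiplexed transactivation in transfected HepG2 liver cells. Gal4-chimeric receptor activity reported as induced reporter transcript after 24 h.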

[2] = target: mouse Peroxisome Proliferator-activated Receptor gamma (PPARg), Pparg (gene 19016) (UniProt P37238); assay: ATG_mPPARg_XSP2: Attagene TRANS-FACTORIAL Multi-Species (XSP2) HepG2 Assay for mouse Peroxisome Proliferator-activated Receptor gamma (PPARg) (AID 2283830);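 also: hits are gains in reporter mRNA above DMSO so AC50 marks activation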
Chain of mouse Peroxisome Proliferator-activated Receptor gamma (PPARg), Pparg (gene 19016) (P37238 whole entry, looked up, the tested form may be a part): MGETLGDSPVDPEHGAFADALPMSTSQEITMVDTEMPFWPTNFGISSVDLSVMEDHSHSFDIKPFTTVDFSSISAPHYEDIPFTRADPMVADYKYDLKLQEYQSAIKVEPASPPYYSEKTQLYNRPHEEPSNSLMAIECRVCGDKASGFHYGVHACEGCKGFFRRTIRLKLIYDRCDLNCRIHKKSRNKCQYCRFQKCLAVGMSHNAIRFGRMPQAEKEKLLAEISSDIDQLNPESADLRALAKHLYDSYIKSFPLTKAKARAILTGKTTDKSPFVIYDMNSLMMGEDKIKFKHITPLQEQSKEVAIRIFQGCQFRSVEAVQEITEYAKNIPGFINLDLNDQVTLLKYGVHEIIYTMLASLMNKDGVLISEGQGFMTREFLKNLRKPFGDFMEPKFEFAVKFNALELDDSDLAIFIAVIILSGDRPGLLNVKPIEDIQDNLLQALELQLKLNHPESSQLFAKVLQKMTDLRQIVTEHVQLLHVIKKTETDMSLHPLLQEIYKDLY
Outline: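 Multiplexed TRANS reporter readout: after 24 h chemical exposure of transfected HepG2 cells (with 3 nM 6-alpha-fluorotestosterone, 1.5 nM norgestrel present), RNA reverse-transcribed, amplified, 6-FAM-labelled and resolved by capillary electrophoresis; mouse PPARg-Gal4 induction scored against DMSO.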

[3] = target: Nuclear receptor subfamily 1 group I member 2 (Mus musculus) (UniProt O54915); assay: ATG_mPXR_XSP2: Attagene TRANS-FACTORIAL Multi-Species (XSP1) HepG2 Assay for mouse Pregnane X Receptor (PXR) (AID 2283831)
Chain of Nuclear receptor subfamily 1 group I member 2 (Mus musculus) (O54915 whole entry, looked up, the tested form may be a part): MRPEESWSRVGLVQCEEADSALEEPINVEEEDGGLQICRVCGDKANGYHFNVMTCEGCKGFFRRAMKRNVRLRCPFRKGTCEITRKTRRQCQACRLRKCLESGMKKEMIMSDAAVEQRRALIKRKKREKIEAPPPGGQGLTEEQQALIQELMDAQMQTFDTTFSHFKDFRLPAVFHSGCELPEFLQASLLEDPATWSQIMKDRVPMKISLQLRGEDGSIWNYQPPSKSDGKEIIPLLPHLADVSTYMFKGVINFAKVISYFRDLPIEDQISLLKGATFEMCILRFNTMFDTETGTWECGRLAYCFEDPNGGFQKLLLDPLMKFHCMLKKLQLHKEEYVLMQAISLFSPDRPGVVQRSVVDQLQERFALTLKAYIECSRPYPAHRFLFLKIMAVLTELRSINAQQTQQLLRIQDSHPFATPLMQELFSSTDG
Outline: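 Human liver HepG2 cells expressing exogenous receptor-GAL4 chimeras were exposed to test chemicals for 24 h. Induction of reporter mRNA was scored as gain of fluorescence signal over DMSO controls.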

[4] = target: zebrafish Thyroid Hormone Receptor alpha (TRa), thraa (gene 30670) (UniProt Q98867); assay: ATG_zfTRa_XSP2: Attagene TRANS-FACTORIAL Multi-Species (XSP1) HepG2 Assay for zebrafish Thyroid Hormone Receptor alpha (TRa) (AID 2283832);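 also: actives raise zebrafish TRa-Gal4 reporter transcript above DMSO baseline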
Chain of zebrafish Thyroid Hormone Receptor alpha (TRa), thraa (gene 30670) (Q98867 whole entry, looked up, the tested form may be a part): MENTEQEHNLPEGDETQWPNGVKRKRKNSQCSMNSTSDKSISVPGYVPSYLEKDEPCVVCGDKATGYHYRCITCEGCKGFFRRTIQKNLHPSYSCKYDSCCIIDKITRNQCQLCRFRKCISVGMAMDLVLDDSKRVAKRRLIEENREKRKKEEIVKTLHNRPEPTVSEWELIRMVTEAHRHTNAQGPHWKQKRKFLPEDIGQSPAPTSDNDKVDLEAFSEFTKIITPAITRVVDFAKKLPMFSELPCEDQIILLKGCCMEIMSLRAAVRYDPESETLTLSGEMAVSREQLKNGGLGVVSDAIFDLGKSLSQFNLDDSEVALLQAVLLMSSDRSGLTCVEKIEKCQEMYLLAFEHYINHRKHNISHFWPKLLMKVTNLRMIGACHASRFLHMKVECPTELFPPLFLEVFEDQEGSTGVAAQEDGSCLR
Outline: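 Readout is reporter mRNA induction, quantified by RT-PCR and capillary electrophoresis with fluorescent labelling, after 24 h compound exposure of transiently transfected HepG2 cells carrying NR-Gal4 chimera reporters. Activity fitted upward relative to DMSO.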

[5] = test system: zebrafish Peroxisome Proliferator-activated Receptor gamma (PPARg), gene 557037; assay: ATG_zfPPARg_XSP2: Attagene TRANS-FACTORIAL Multi-Species (XSP2) HepG2 Assay for zebrafish Peroxisome Proliferator-activated Receptor gamma (PPARg) (AID 2283833);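 also: reporter mRNA from a zebrafish PPARg GAL4 chimera measured by RT-PCR and capillary electrophoresis; actives increase reporter signal over DMSO so AC50 reflects activation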
Outline: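 Cell-based transactivation of a chimeric zebrafish PPARg-GAL4 receptor was assessed in transiently transfected HepG2 cells after 24 h of treatment. Reporter mRNA induction, detected fluorescently after RT-PCR, was analysed in the positive direction against DMSO.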

[6] = test system: turtle Thyroid Hormone Receptor, alpha (TRa), gene 101949057; assay: ATG_trTRa_XSP2: Attagene TRANS-FACTORIAL Multi-Species (XSP1) HepG2 Assay for turtle Thyroid Hormone Receptor, alpha (TRa) (AID 2283834);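 also: hits raise reporter mRNA over the DMSO baseline so AC50 marks activators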
Outline: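 Gain-of-signal reporter transcription measured in transiently transfected HepG2 at 24 h post-dose. Fluorescent RT-PCR products were resolved by capillary electrophoresis and compared with DMSO vehicle.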

[7] = ATG_M_61_XSP2: Attagene TRANS-FACTORIAL Multi-Species (XSP2) HepG2 Assay for M61 Transcription Factor (Internal Marker) (AID 2283835; active = hit-call score of the fitted dose curve at least 0.9, where 1 is the maximum; inactive = score below 0.9;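 also: reporter mRNA of an internal background marker read by RT-PCR and capillary electrophoresis; active means a rise in signal above the DMSO baseline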)
Outline: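 Signal was mRNA induction detected as fluorescence after RT-PCR and capillary electrophoresis, analysed in the gain direction with DMSO as baseline. HepG2 cells transiently carrying reporter constructs received chemicals for 24 h.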

[8] = target: zebrafish Thyroid Hormone Receptor beta (TRb), thrb (gene 30607) (UniProt Q9PVE4); assay: ATG_zfTRb_XSP2: Attagene TRANS-FACTORIAL Multi-Species (XSP1) HepG2 Assay for zebrafish Thyroid Hormone Receptor beta (TRb) (AID 2283836)
Chain of zebrafish Thyroid Hormone Receptor beta (TRb), thrb (gene 30607) (Q9PVE4 whole entry, looked up): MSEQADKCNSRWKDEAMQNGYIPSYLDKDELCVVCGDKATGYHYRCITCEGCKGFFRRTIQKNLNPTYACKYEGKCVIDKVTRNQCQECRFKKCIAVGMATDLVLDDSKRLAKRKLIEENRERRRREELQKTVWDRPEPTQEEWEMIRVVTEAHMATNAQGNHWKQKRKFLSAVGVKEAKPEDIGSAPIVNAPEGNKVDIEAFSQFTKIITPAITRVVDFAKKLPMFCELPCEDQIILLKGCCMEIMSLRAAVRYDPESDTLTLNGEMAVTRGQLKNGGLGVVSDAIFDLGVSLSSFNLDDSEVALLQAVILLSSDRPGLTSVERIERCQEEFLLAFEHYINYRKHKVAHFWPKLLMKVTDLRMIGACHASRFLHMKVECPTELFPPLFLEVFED
Outline: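 Reporter transcripts were measured by RT-PCR with fluorescent primer extension and capillary electrophoresis, 24 h after chemical dosing of transiently transfected HepG2 cells. Activity was scored as upward signal versus DMSO baseline.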

[9] = target: human Thyroid hormone Receptor alpha (TRa), THRA (gene 7067) (UniProt P10827); assay: ATG_hTRa_XSP2: Attagene TRANS-FACTORIAL Multi-Species (XSP2) HepG2 Assay for human Thyroid hormone Receptor alpha (TRa) (AID 2283838)
Chain of human Thyroid hormone Receptor alpha (TRa), THRA (gene 7067) (P10827 whole entry, looked up, the tested form may be a part): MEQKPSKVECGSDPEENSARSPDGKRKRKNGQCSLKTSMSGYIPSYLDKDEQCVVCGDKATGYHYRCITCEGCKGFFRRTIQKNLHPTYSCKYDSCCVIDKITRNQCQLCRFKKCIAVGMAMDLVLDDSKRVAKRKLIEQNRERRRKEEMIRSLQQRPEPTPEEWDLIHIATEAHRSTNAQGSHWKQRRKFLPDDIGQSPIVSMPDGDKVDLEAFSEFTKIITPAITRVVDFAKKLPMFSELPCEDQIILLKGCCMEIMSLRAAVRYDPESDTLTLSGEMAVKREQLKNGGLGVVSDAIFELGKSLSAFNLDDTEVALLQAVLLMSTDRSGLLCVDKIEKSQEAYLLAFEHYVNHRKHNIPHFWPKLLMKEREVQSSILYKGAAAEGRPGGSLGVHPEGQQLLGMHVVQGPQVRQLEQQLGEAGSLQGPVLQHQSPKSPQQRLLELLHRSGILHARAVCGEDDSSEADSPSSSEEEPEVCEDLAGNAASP
Outline: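 Gain-of-signal in reporter mRNA, relative to DMSO, after 24 h dosing of transfected HepG2; quantitation by RT-PCR fragment analysis on capillary electrophoresis.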

[10] = target: human Thyroid hormone Receptor beta (TRb), THRB (gene 7068) (UniProt P10828); assay: ATG_hTRb_XSP2: Attagene TRANS-FACTORIAL Multi-Species (XSP2) HepG2 Assay for human Thyroid hormone Receptor beta (TRb) (AID 2283840);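 also: actives raise reporter mRNA so potency reflects agonist-like gain of signal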
Chain of human Thyroid hormone Receptor beta (TRb), THRB (gene 7068) (P10828 whole entry, looked up, the tested form may be a part): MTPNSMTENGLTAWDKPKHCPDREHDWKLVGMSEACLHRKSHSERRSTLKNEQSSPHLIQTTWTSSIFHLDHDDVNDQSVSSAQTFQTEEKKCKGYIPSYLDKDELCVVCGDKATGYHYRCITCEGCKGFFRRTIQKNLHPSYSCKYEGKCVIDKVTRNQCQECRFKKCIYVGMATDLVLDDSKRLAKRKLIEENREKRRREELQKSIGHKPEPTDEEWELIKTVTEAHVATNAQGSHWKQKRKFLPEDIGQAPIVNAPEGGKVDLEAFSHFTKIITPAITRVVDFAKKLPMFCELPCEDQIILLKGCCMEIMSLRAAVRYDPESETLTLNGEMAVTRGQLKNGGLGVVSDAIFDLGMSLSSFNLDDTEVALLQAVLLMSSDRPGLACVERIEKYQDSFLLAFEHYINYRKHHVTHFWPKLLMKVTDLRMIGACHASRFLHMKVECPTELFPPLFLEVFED
Outline: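 In this cell-based multiplex, HepG2 liver cells carrying transfected GAL4-UAS reporter constructs are exposed to chemical for 24 hours, then reporter transcripts are measured by RT-PCR with capillary electrophoresis, scored as gain of signal against DMSO.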

[11] = test system: Sodium/Iodide Symporter (NIS), SLC5A5 (gene 6528); assay: CPHEA_Stoker_NIS_Inhibition_RAIU: CPHEA's Radioactive Iodide Uptake (RAIU) Assay for Sodium/Iodide Symporter (NIS) Inhibition, Stoker and Laws Labs (AID 2283841)
Outline: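 Test chemicals, six concentrations from 0.001 to 100uM in 0.5% DMSO, were co-incubated with carrier-free 125I (final 329pM) on hNIS-HEK293T-EPA monolayers in pH 7.4 HEPES-buffered HBSS. Plates stood 2 hours at room temperature, then were washed cold and counted.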

[12] = CPHEA_Stoker_NIS_Cytotoxicity: Cytotoxicity Assessment for CPHEA's Radioactive Iodide Uptake (RAIU) Assay for Sodium/Iodide Symporter (NIS) Inhibition, Stoker and Laws Labs (AID 2283897);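 as to AC50: active means loss of ATP signal versus DMSO meaning cytotoxicity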
Outline: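 Viability in hNIS-HEK293T-EPA cells is scored as a drop in luciferase-detected ATP following 2-hour room-temperature exposure (0.001–100uM; triplicate wells, three cell passages), with DMSO as negative control.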

[13] = test system: frog Estrogen Receptor (ER2), gene 100174814; assay: ATG_frER2_XSP2: Attagene TRANS-FACTORIAL Multi-Species (XSP2) HepG2 Assay for frog Estrogen Receptor (ER2) (AID 2283828)
Outline: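 Induction of reporter mRNA, baseline set by DMSO, is the endpoint. The panel was run in transfected HepG2 cells over 24 h, with 3 nM 6-alpha-fluorotestosterone and 1.5 nM norgestrel present to stimulate androgen receptor.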

[14] = target: frog Thyroid hormone Receptor alpha (TRa), thra-a (gene 397942) (UniProt P15204); assay: ATG_frTRa_XSP2: Attagene TRANS-FACTORIAL Multi-Species (XSP2) HepG2 Assay for frog Thyroid hormone Receptor alpha (TRa) (AID 2283839);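 also: AC50 reflects induction of frog TRa-driven reporter mRNA above DMSO baseline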
Chain of frog Thyroid hormone Receptor alpha (TRa), thra-a (gene 397942) (P15204 whole entry, looked up, the tested form may be a part): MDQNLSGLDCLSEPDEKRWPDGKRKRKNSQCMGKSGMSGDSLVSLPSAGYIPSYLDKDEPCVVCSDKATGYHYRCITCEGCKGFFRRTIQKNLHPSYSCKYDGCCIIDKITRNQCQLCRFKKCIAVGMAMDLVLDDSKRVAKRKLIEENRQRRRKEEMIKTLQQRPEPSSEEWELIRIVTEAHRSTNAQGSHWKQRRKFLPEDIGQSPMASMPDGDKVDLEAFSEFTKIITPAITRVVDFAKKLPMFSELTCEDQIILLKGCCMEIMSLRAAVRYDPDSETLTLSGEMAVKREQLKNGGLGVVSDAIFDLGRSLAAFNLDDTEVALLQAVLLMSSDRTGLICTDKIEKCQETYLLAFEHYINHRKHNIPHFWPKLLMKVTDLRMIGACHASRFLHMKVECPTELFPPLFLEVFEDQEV
Outline: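 Frog thyroid receptor alpha was tested as an exogenous NR-Gal4 fusion in transiently transfected HepG2 cells. After 24 h chemical treatment, reporter mRNA induction was quantified by RT-PCR and capillary electrophoresis, with gain-of-signal analysed relative to DMSO.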

Measured: AC50

CCN(CC)C(=S)SSC(=S)N(CC)CC
active: [1] 34.9 µM | [2] 42.9 µM | [3] 5.57 µM
inactive: [4] | [5] | [6] | [7] | [8] | [9] | [10] | [11] | [12]

CC(C)c1nnc2ccc(-c3ocnc3-c3cc(F)ccc3F)cn12
inactive: [11] | [12]

Cc1nccn1-c1ccc(Sc2cccc(C3(C(N)=O)CCOCC3)c2)cc1
inactive: [11] | [12]

NC(=O)N1c2ccccc2C=Cc2ccccc21
inactive: [11] | [12]

COc1cc(C(C)C)c2c(c1)S(=O)(=O)N(COc1cc(=O)n3cccc(OCCN4CCCCC4)c3n1)C2=O
inactive: [11] | [12]

C=CCc1cc(S(=O)(=O)c2ccc(O)c(CC=C)c2)ccc1O
inactive: [13] | [3] | [5] | [6] | [7]
active: [1] 5.26 µM | [2] 19.2 µM | [14] 1.72 µM | [11] 38.9 µM | [12] 36.8 µM

OCC(CO)(CO)CO
inactive: [11] | [12]
